Experimental data reported in PubChem BioAssay (NCATS).
Inconclusive results are not listed. Active and inactive are the calls of the source. Unless noted, the call rests on the fitted dose curve; in most records, active means well fitted curve in the direction sought with a large enough effect; inconclusive means small, poorly fitted or top-dose-only effect, or another doubt; inactive means no such curve, though single readings can be large; an effect the other way counts as inactive or inconclusive.

Legend:
[1] = Quantitative High-Throughput drug screen in 47 multiple myeloma cell lines against the NCATS MIPE library collection: KMS11_JCRBsus cell viability assay (AID 1919873); further: nearly all actives have a fitted effect of over 50% in size; further: potency means the concentration at half of the fitted maximal effect
How it was run: (§1)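 Readout: median RLU from CellTiter-Glo after 5 min at room temperature. Preceding step was 48 h drug treatment of 500 cells/well at 37 °C, 5% CO2, with DMSO-only and media-only control wells.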

[2] = qHTS for identification of novel therapeutic agents for treatment of microphthalmiaassociated transcription factor (MiT) renal cell carcinoma (RCC) (AID 1963991; calls by dose curve; further: potency means the concentration at half of the fitted maximal effect); conditions: CellTiter-Glo, 48 h; for z-score: stronger effect = lower value
How it was run: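 Three TFE3-fusion RCC lines (UOK109, UOK124, UOK145), 500 cells/well in complete medium, were treated with MIPE 4.0 compounds for 48 hours at 37 C. Viability was by CellTiter-Glo luminescence, normalized to DMSO (100%) and empty wells (0%); curves fitted over 11 concentrations.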

[3] = Quantitative High-Throughput drug screen in 47 multiple myeloma cell lines against the NCATS MIPE library collection: KMS28BM_JCRB cell viability assay (AID 1919874); further: nearly all actives have a fitted effect of over 35% in size; further: potency means the concentration at half of the fitted maximal effect
How it was run: as §1

[4] = qHTS drug screen for cell cycle checkpoint inhibitors in PARPi-resistant BRCA-mutant ovarian cancer cell lines. (AID 1963452; calls by dose curve); conditions: PEO1/OlaR viability, CellTiter-Glo luminescence, 96 h, stronger effect = lower value
How it was run: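 PEO1, PEO4 and PEO1/OlaR ovarian cancer cells, 600 per well, exposed 96 h at 37C to a dilution series. Viability read by CellTiter-Glo luminescence, normalized to DMSO and empty wells; activity summarized as Z-AUC.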

[5] = test system: 3D7; assay: qHTS profiling for inhibitors of Plasmodium falciparum proliferation (AID 504749);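 further: 0% = DMSO vehicle and full inhibition = artemisinin control; nearly all actives have a fitted effect of over 60% in size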; conditions: P. falciparum in erythrocytes, SYBR Green DNA, 72 h; series mostly up to 28.7 µM
How it was run: (§2)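 Fluorescence of SYBR Green-bound parasite DNA, read at 485/535 nm, served as the growth measure. Infected erythrocytes were cultured with compound 72 h; artemisinin (0.29 uM) and DMSO wells defined the normalization range.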

[6] = test system: 7G8; assay: as above; conditions: P. falciparum in erythrocytes, SYBR Green DNA, 72 h; series mostly up to 28.7 µM
How it was run: as §2

[7] = test system: CP192; assay: as above; conditions: P. falciparum in erythrocytes, SYBR Green DNA, 72 h; series mostly up to 28.7 µM
How it was run: as §2

[8] = test system: CP194; assay: as above; conditions: P. falciparum in erythrocytes, SYBR Green DNA, 72 h; series mostly up to 28.7 µM
How it was run: as §2

[9] = test system: CP201; assay: as above; conditions: P. falciparum in erythrocytes, SYBR Green DNA, 72 h; series mostly up to 28.7 µM
How it was run: as §2

[10] = test system: CP211; assay: as above; conditions: P. falciparum in erythrocytes, SYBR Green DNA, 72 h; series mostly up to 28.7 µM
How it was run: as §2

[11] = test system: CP215; assay: as above; conditions: P. falciparum in erythrocytes, SYBR Green DNA, 72 h; series mostly up to 28.7 µM
How it was run: as §2

[12] = TFE3-RCC UOK109 viability, measured here: UOK109 Z-AUC
[13] = TFE3-RCC viability, measured here: UOK124 Z-AUC
[14] = TFE3-RCC viability, measured here: UOK145 Z-AUC
[15] = measured here: PEO1 parental Z-AUC

Compound: CCCN1CCO[C@@H]2c3cc(O)ccc3OC[C@@H]21
- Potency [1]: inactive
- z-score [2, 12]: 0.649
- z-score [2, 13]: 0.425
- z-score [2, 14]: 0.561

Compound: C1=C2CCCN[C@H]2[C@@H]2C[C@H]1[C@@H]1CCCCN1C2
- Potency [1]: inactive
- Potency [3]: inactive
- z-score [2, 12]: -0.0816
- z-score [2, 13]: 0.828
- z-score [2, 14]: 0.304

Compound: COC1=CC(C)=C[C@@H](C)[C@@H](O)[C@@H](C)CC(C)=CC=C[C@H](OC)[C@H]([C@@H](C)[C@@H](O)[C@H](C)[C@@]2(O)C[C@@H](O)[C@H](C)[C@@H](C(C)C)O2)OC1=O
- Potency [1]: 1.9 nM (active)
- Potency [3]: 20900 nM (active)
- Potency ([2]; TFE3-RCC UOK109 viability): 26400 nM (active)
- z-score [2, 12]: -1.69
- z-score [2, 13]: -2.76
- z-score [2, 14]: -3.22

Compound: C=C1C[C@H]2[C@H]3CCC(=O)[C@@]3(C)CC[C@@H]2[C@@]2(C)C=CC(=O)C=C12
- Potency [3]: inactive

Compound: C[C@@H]1CC[C@H]2[C@@H](C)C(=O)O[C@@H]3O[C@@]4(C)CC[C@H]1[C@]32OO4
- Potency [1]: inactive
- z-score [2, 12]: 0.72
- z-score [2, 13]: 0.74
- z-score [2, 14]: 0.344

Compound: CC(C)[C@]12O[C@@H]1[C@@H]1O[C@]13[C@]1(O[C@H]1C[C@@H]1C4=C(CC[C@@]13C)C(=O)OC4)[C@H]2O
- Potency [1]: inactive
- Potency [3]: inactive
- z-score [2, 12]: -3.4
- z-score [2, 13]: -3.26
- z-score [2, 14]: -3.53

Compound: Cc1ccccc1-n1c(Cn2ncc3c(N)ncnc32)nc2cccc(C)c2c1=O
- Potency [1]: 1050 nM (active)
- Z-AUC [4]: -0.794 (inactive)
- Z-AUC [4, 15]: -0.62
- Z-AUC ([4]; measured here: PEO4 Z-AUC): -0.742
- Potency ([2]; TFE3-RCC UOK109 viability): 52.6 nM (active)
- z-score [2, 12]: -1.3
- z-score [2, 13]: -1.03
- z-score [2, 14]: -1.02

Compound: O=C1C=CC[C@@H]2[C@H]3CCCN4CCC[C@@H](CN12)[C@@H]34
- Potency [1]: inactive
- Z-AUC [4]: 0.0265 (inactive)
- Z-AUC [4, 15]: 1.52
- Z-AUC ([4]; measured here: PEO4 Z-AUC): 0.946

Compound: C[C@H]([C@H](O)CCC(C)(C)O)[C@H]1CC[C@@]2(O)C3=CC(=O)[C@@H]4C[C@@H](O)[C@@H](O)C[C@]4(C)[C@@H]3CC[C@]12C
- Potency [1]: inactive
- z-score [2, 12]: 0.847
- z-score [2, 13]: 0.683
- z-score [2, 14]: -2.52

Compound: C[C@@H]1O[C@@H](O[C@@H]2C=C3CC[C@@H]4[C@@H](CC[C@]5(C)[C@H](c6ccc(=O)oc6)CC[C@@]45O)[C@@]3(C)CC2)[C@H](O)[C@H](O)[C@H]1O
- Potency [1]: 52.6 nM (active)
- Potency [3]: 8.3 nM (active)
- Potency ([2]; TFE3-RCC UOK109 viability): 20.9 nM (active)
- z-score [2, 12]: -3.96
- z-score [2, 13]: -3.13
- z-score [2, 14]: -3.36

Compound: C[C@]12COC(=O)C[C@@H]1CC[C@@H]1[C@H]2CC[C@@]2(C)[C@H]1CC[C@]2(C)O
- Potency [1]: inactive
- Potency [3]: inactive
- z-score [2, 12]: 0.93
- z-score [2, 13]: 0.76
- z-score [2, 14]: 0.397

Compound: CC[C@@H]1[C@@H](C)O[C@@](O)([C@@H](C)[C@H](O)[C@H](C)[C@H]2OC(=O)C=CC=C[C@@H](C)[C@@H]([C@@H](C)[C@@H](O)[C@H](C)[C@@]3(O)C[C@H](O[C@H]4C[C@H](O)[C@H](O)[C@H](C)O4)[C@H](CC)[C@@H](C)O3)OC(=O)C=CC=C[C@@H]2C)C[C@H]1O[C@H]1C[C@H](O)[C@H](O)[C@H](C)O1
- Potency [1]: 418 nM (active)
- Potency [3]: 372 nM (active)
- Potency ([2]; TFE3-RCC UOK109 viability): 1050 nM (active)
- z-score [2, 12]: -1.85
- z-score [2, 13]: -2.49
- z-score [2, 14]: -1.57

Compound: COc1cc2cc(c1Cl)N(C)C(=O)C[C@H](OC(=O)C(C)C)[C@]1(C)O[C@H]1[C@H](C)[C@@H]1C[C@@](O)(NC(=O)O1)[C@H](OC)C=CC=C(C)C2
- Potency [1]: inactive
- Potency [3]: inactive
- z-score [2, 12]: -2.37
- z-score [2, 13]: -3.1
- z-score [2, 14]: -1.62

Compound: O=S(=O)(CC1CS1)c1ccc(Oc2ccccc2)cc1 (configuration not stated)
- Potency [1]: 26400 nM (active)
- Z-AUC [4]: 1.02 (inactive)
- Z-AUC [4, 15]: 1.86
- Z-AUC ([4]; measured here: PEO4 Z-AUC): 1.74

Compound: CC(C)N(CCNC(=O)CN1CCCC1=O)C(C)C
- Potency [1]: inactive
- Potency [3]: inactive
- z-score [2, 12]: 0.955
- z-score [2, 13]: 0.437
- z-score [2, 14]: 0.681

Compound: CCNC(=O)C[C@@H]1N=C(c2ccc(Cl)cc2)c2cc(OC)ccc2-n2c(C)nnc21
- Potency [1]: 105 nM (active)
- Z-AUC [4]: -0.661 (inactive)
- Z-AUC [4, 15]: -0.0106
- Z-AUC ([4]; measured here: PEO4 Z-AUC): -0.343

Compound: CCOC(=O)c1c(C(C#N)=CN)c2ccc(Cl)c(Cl)c2n1C
- Potency [3]: inactive
- Z-AUC [4]: 0.895 (inactive)
- Z-AUC [4, 15]: 0.557
- Z-AUC ([4]; measured here: PEO4 Z-AUC): 0.414

Compound: CC(C)[C@H]1C(=O)N[C@H](CO)Cc2c[nH]c3cccc(c23)N1C
- Potency [1]: inactive
- Z-AUC [4]: 0.277 (inactive)
- Z-AUC [4, 15]: -0.654
- Z-AUC ([4]; measured here: PEO4 Z-AUC): -0.578

Compound: C[C@@]12OC(=O)[C@]1([C@@H](O)[C@@H]1C=CCCC1)NC(=O)[C@H]2CCCl
- Potency [1]: 6.6 nM (active)
- Potency [3]: 9.3 nM (active)
- Potency ([2]; TFE3-RCC UOK109 viability): 66.2 nM (active)
- z-score [2, 12]: -1.51
- z-score [2, 13]: -3.3
- z-score [2, 14]: -2.86

Compound: CC(=O)OCC1=C(C(=O)O)N2C(=O)[C@@H](N)[C@@H]2SC1
- Potency [1]: inactive
- Potency [3]: inactive
- z-score [2, 12]: -1.76
- z-score [2, 13]: 0.735
- z-score [2, 14]: 1.3
- Potency [5]: inactive
- Potency [6]: inactive
- Potency [7]: inactive
- Potency [8]: inactive
- outcome [9]: inactive
- Potency [10]: inactive
- Potency [11]: inactive

Compound: CCCC[N+]1(C)[C@H]2CC(OC(=O)[C@H](CO)c3ccccc3)C[C@H]1[C@H]1O[C@H]12 (some centres not stated)
- Potency [3]: inactive
- Z-AUC [4]: 1.48 (inactive)
- Z-AUC [4, 15]: 1.34
- Z-AUC ([4]; measured here: PEO4 Z-AUC): 1.36

Compound: CCOC(=O)Nc1ccc(NCc2ccc(F)cc2)cc1N
- Potency [1]: inactive
- Z-AUC [4]: -0.328 (inactive)
- Z-AUC [4, 15]: 0.0556
- Z-AUC ([4]; measured here: PEO4 Z-AUC): 0.397

Compound: CN(C)NC(=O)CCC(=O)O
- Potency [1]: inactive
- Z-AUC [4]: 1.04 (inactive)
- Z-AUC [4, 15]: 0.492
- Z-AUC ([4]; measured here: PEO4 Z-AUC): 0.93
- z-score [2, 12]: 0.632
- z-score [2, 13]: 0.666
- z-score [2, 14]: -0.178
